# Experimental data: PubChem BioAssay AID1159580 (chemical genetic matrix, 2015)
# About 2,000 (36%) of roughly 5,500 compounds were called active. Inconclusive results (about 18%) are left out. The list shows a part of the results. A number with no mark means an inactive call. No stated cut-off is given here; in the data, active means normalized growth mostly below about 0.91 (no sharp cut-off); inconclusive means no clear call, values can overlap the other calls; inactive means mostly above about 0.92.
# Assay: chemical genetic growth profiling, strain panel (AID 1159580);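 further: tested at 20 µM; growth read once vehicle control cultures reached saturation at 30 °C; 1 = growth at the plate median or of vehicle wells; lower values mean less growth of the strain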
# Conditions: S. cerevisiae deletion strains, growth OD
# [1] = locus YAL013W, strain DEP1, active compounds read low
# [2] = locus YAL040C, strain CLN3, active compounds read low
# [3] = locus YCL061C, strain MRC1 (second series), active compounds read low
# [4] = locus YDR150W, strain NUM1, active compounds read low
# [5] = locus YDR363W, strain ESC2, active compounds read low
# [6] = locus YER002W, strain NOP16, active compounds read low
# [7] = locus YMR263W, strain SAP30, active compounds read low
# [8] = locus YNL175C, strain NOP13, active compounds read low
# [9] = locus YNL197C, strain WHI3, active compounds read low
# [10] = locus YNL224C, strain SQS1, active compounds read low
# [11] = locus YOR083W, strain WHI5 (second series), active compounds read low
# [12] = locus YNL322C, strain KRE1, active compounds read low
compound,measurement,setting,value
NC(Cc1ccc(O)c(O)c1)C(=O)O (configuration not stated),normalized growth,[1],0.997
same,normalized growth,[2],1.02
same,normalized growth,[3],0.977
same,normalized growth,[4],0.955
same,normalized growth,[5],1.02
same,normalized growth,[6],1.01
same,normalized growth,[7],1.01
same,normalized growth,[8],1.01
same,normalized growth,[9],1.03
same,normalized growth,[10],1.01
same,normalized growth,[11],0.97
CC(Cc1ccc(O)c(O)c1)C(C)Cc1ccc(O)c(O)c1 (configuration not stated),normalized growth,[1],0.625 (active)
same,normalized growth,"locus YBR021W, strain FUR4, active compounds read low",0.952
same,normalized growth,"locus YBR229C, strain ROT2, active compounds read low",0.909 (active)
same,normalized growth,"locus YCL029C, strain bik1, active compounds read low",0.916
same,normalized growth,"locus YDL035C, strain GPR1, active compounds read low",0.774 (active)
same,normalized growth,"locus YDL074C, strain BRE1, active compounds read low",0.48 (active)
same,normalized growth,"locus YDL101C, strain DUN1, active compounds read low",0.522 (active)
same,normalized growth,"locus YDL185W, strain tfp1, active compounds read low",0.995
same,normalized growth,"locus YDL192W, strain arf1, active compounds read low",0.896 (active)
same,normalized growth,"locus YDR101C, strain arx1, active compounds read low",0.939
same,normalized growth,"locus YDR162C, strain NBP2, active compounds read low",0.428 (active)
same,normalized growth,"locus YDR318W, strain mcm21, active compounds read low",0.955
same,normalized growth,"locus YDR388W, active compounds read low",0.895 (active)
same,normalized growth,"locus YDR502C, strain sam2, active compounds read low",0.813 (active)
same,normalized growth,"locus YEL061C, strain CIN8, active compounds read low",0.681 (active)
same,normalized growth,"locus YER110C, active compounds read low",0.988
same,normalized growth,"locus YER155C, strain BEM2, active compounds read low",0.756 (active)
same,normalized growth,"locus YER167W, strain BCK2, active compounds read low",0.957
same,normalized growth,"locus YGL078C, strain dbp3, active compounds read low",0.999
same,normalized growth,"locus YGL086W, strain mad1, active compounds read low",0.909 (active)
same,normalized growth,"locus YGL248W, strain PDE1, active compounds read low",0.814 (active)
same,normalized growth,"locus YGR078C, strain PAC10, active compounds read low",0.818 (active)
same,normalized growth,"locus YGR135W, strain pre9, active compounds read low",0.854 (active)
same,normalized growth,"locus YGR229C, strain SMI1, active compounds read low",0.419 (active)
same,normalized growth,"locus YGR252W, strain gcn5, active compounds read low",0.792
same,normalized growth,"locus YHR030C, strain SLT2, active compounds read low",0.87 (active)
same,normalized growth,"locus YHR079C, strain IRE1 (second series), active compounds read low",0.904 (active)
same,normalized growth,"locus YHR094C, strain hxt1, active compounds read low",1.01
same,normalized growth,"locus YHR129C, strain ARP1, active compounds read low",0.73 (active)
same,normalized growth,"locus YHR200W, strain rpn10, active compounds read low",0.964
same,normalized growth,"locus YIL066C, strain RNR3, active compounds read low",0.61 (active)
same,normalized growth,"locus YIL073C, strain SPO22, active compounds read low",0.499 (active)
same,normalized growth,"locus YIL125W, strain kgd1, active compounds read low",1
same,normalized growth,"locus YIR030C, strain dcg1, active compounds read low",0.903 (active)
same,normalized growth,"locus YJL095W, strain BCK1, active compounds read low",0.113 (active)
same,normalized growth,"locus YJL134W, strain LCB3, active compounds read low",0.909 (active)
same,normalized growth,"locus YJL168C, strain set2, active compounds read low",0.983
same,normalized growth,"locus YJL187C, strain SWE1 (second series), active compounds read low",0.621 (active)
same,normalized growth,"locus YJR043C, strain POL32, active compounds read low",0.425 (active)
same,normalized growth,"locus YKL009W, strain mrt4, active compounds read low",0.993
same,normalized growth,"locus YKL068W, active compounds read low",1.01
same,normalized growth,"locus YKL085W, strain MDH1 (second series), active compounds read low",0.992
same,normalized growth,"locus YKL085W, strain MDH1, active compounds read low",0.992
same,normalized growth,"locus YKR001C, strain vps1, active compounds read low",0.882 (active)
same,normalized growth,"locus YLR039C, strain RIC1, active compounds read low",0.293 (active)
same,normalized growth,"locus YLR058C, strain SHM2, active compounds read low",0.643 (active)
same,normalized growth,"locus YLR102C, strain apc9, active compounds read low",1.01
same,normalized growth,"locus YLR262C, strain YPT6, active compounds read low",0.616
same,normalized growth,"locus YLR268W, strain sec22, active compounds read low",0.853 (active)
same,normalized growth,"locus YLR330W, strain CHS5, active compounds read low",0.82 (active)
same,normalized growth,"locus YLR342W, strain FKS1 (second series), active compounds read low",0.645 (active)
same,normalized growth,"locus YLR371W, strain rom2, active compounds read low",0.919
same,normalized growth,"locus YLR418C, strain cdc73, active compounds read low",0.673 (active)
same,normalized growth,"locus YML016C, strain PPZ1, active compounds read low",0.746 (active)
same,normalized growth,"locus YML032C, strain rad52, active compounds read low",0.927
same,normalized growth,"locus YML124C, strain tub3, active compounds read low",0.979
same,normalized growth,"locus YMR078C, strain ctf18, active compounds read low",0.973
same,normalized growth,"locus YMR223W, strain ubp8, active compounds read low",0.91
same,normalized growth,[7],0.455 (active)
same,normalized growth,"locus YMR307W, strain GAS1, active compounds read low",0.691
same,normalized growth,"locus YNL067W, strain RPL9B, active compounds read low",0.726 (active)
same,normalized growth,"locus YNL128W, strain TEP1, active compounds read low",0.816 (active)
same,normalized growth,"locus YNL233W, strain BNI4, active compounds read low",0.849 (active)
same,normalized growth,"locus YNL250W, strain rad50, active compounds read low",1.03
same,normalized growth,"locus YNL271C, strain bni1, active compounds read low",0.997
same,normalized growth,"locus YNL298W, strain CLA4, active compounds read low",0.981
same,normalized growth,"locus YNL307C, strain MCK1, active compounds read low",0.899 (active)
same,normalized growth,[12],0.522 (active)
same,normalized growth,"locus YNR052C, strain pop2, active compounds read low",0.927
same,normalized growth,"locus YOL012C, strain htz1",0.299
same,normalized growth,"locus YOL147C, strain pex11, active compounds read low",0.936
same,normalized growth,"locus YOR061W, strain CKA2, active compounds read low",0.871 (active)
same,normalized growth,"locus YOR069W, strain VPS5, active compounds read low",0.858 (active)
same,normalized growth,"locus YOR136W, strain idh2, active compounds read low",1.01
same,normalized growth,"locus YOR144C, strain elg1, active compounds read low",0.95
same,normalized growth,"locus YOR184W, strain ser1, active compounds read low",0.784 (active)
same,normalized growth,"locus YOR316C, strain cot1, active compounds read low",0.999
same,normalized growth,"locus YPR119W, strain clb2, active compounds read low",1.01
same,normalized growth,"locus YPR141C, strain kar3, active compounds read low",1.01
same,normalized growth,"locus YPR163C, strain tif3, active compounds read low",0.982
same,normalized growth,"locus YPR167C, strain met16, active compounds read low",0.952
same,normalized growth,"strain wtn01, active compounds read low",0.892 (active)
CC(N)[C@H](O)c1ccc(O)c(O)c1 (some centres not stated),normalized growth,[1],0.998
same,normalized growth,[2],1.05
same,normalized growth,[3],0.993
same,normalized growth,[4],0.995
same,normalized growth,[5],0.989
same,normalized growth,[6],1
same,normalized growth,"locus YJR075W, strain HOC1, active compounds read low",0.983
same,normalized growth,"locus YNL153C, strain GIM3, active compounds read low",0.986
same,normalized growth,[8],1.01
same,normalized growth,[9],1.01
same,normalized growth,[10],0.992
same,normalized growth,[12],1.01
same,normalized growth,[11],0.988
same,normalized growth,"locus YPL055C, strain LGE1, active compounds read low",1
